This experiment deals with DNA dC->dU-editing enzyme APOBEC-3G (Homo sapiens) (UniProt Q9HC16). The experiment is described as follows: human A3G ssDNA deamination inhibition, hit confirmation – biochemical, fluorescence, single-stranded DNA substrate, single concentration (AID 493152). Conditions: recombinant A3G ssDNA deaminase, UDG/FAM-TAMRA fluorescence; at 20 µM; active compounds read high.

The list shows a part of the results. Active and inactive are the calls of the source.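 The calls were made as follows: active = inhibition reaching a set limit in any replicate at 20 µM, the limit being 80% of the first screen's; inactive = the rest.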

Sequence of DNA dC->dU-editing enzyme APOBEC-3G (Homo sapiens) (Q9HC16 whole entry, looked up): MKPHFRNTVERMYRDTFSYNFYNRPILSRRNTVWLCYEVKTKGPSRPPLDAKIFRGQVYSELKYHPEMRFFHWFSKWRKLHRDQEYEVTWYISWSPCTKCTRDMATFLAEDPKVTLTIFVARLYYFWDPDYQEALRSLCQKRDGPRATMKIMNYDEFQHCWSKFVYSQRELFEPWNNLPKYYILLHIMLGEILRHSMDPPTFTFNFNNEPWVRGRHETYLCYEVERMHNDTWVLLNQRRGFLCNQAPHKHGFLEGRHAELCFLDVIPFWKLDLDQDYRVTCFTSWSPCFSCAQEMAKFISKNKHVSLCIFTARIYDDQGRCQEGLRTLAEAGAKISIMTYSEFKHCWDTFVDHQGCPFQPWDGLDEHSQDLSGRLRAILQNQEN

The term inhibition denotes the change of the read-out against control, counted positive when it falls. For the compound `COC(=O)N(c1ccc(OC)cc1)P1(=S)OCCC(C)O1` (stereo unspecified), the inhibition was 42.1% (active).

The values above are taken from PubChem BioAssay AID493152 (Sanford-Burnham Center for Chemical Genomics, 2011).
